FMDV antiviral: blocks foot and mouth disease virus | FMDV antiviral cell-based qHTS | Potency, µM (titrated, usually from 57.9 µM), without a hit: at the top dose activity change, negative = inhibition, usual class: inhibitors | 1.2% of 410,000 active | AID 1159524; calls by dose curve; tested in HEK293T cells; note: read-out not given here; potency is the fitted concentration of half-maximal effect; % is set by controls: 0 for no effect and ±100 for the full control effect; nearly all actives have a fitted effect of over 45% in size
MARV entry inh: Marburg virus entry inhibition | 1.8% of 300,000 active | Marburg virus pseudotyped entry inhibition, cell reporter | Potency, µM (highest dose often 37.8 µM), for the others: top-dose activity change, negative = inhibition, hits mostly inhibitors; calls by dose curve; tested in HEK293 cells; note: potency is the fitted concentration of half-maximal effect; % is set by controls: 0 for no effect and ±100 for the full control effect
HCV inhibitor: blocks hepatitis C virus. Potency, µM (highest dose often 41.8 µM), inactives show top-dose activity change, negative = inhibition, actives largely listed as inhibitors. AID 651820. 3.4% of 340,000 active. Huh7.5.1 HCVcc-Cre infection, luciferase reporter, 44 h; active = well fitted inhibition curve with a large enough effect; inconclusive = small, poorly fitted or top-dose-only effect, or another doubt; inactive = no such curve, though single readings can be large or run the other way; note: potency is the fitted concentration of half-maximal effect; % is set by controls: 0 for no effect and ±100 for the full control effect
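A cell-based infection assay in which seeded cells (1,000 per well) receive test compound after 4 h, are inoculated with HCVcc-Cre at approximately 0.5 moi, and are incubated 44 h before luminescence detection.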
CHX counter: counter-screen for Shiga toxin inhibitors: cycloheximide protein synthesis inhibition; 12% of 300,000 active; cell reporter, cycloheximide protein synthesis inhibition counterscreen; max response, %; in the data active = max response mostly above about 13%, no sharp cut-off; inactive = mostly below about 14%; note: read at 38.3 µM for the half of the compounds with a filed dose; 0% is about no effect
Shiga toxin inh: inhibitors of Shiga toxin in Vero cells; Vero cells, Shiga toxin protein synthesis inhibition reporter; inhibition, % at 38.7 µM; 9.2% of 290,000 active; in the data active = inhibition mostly above about 28%, no sharp cut-off; inactive = mostly below about 43%; note: 0% is about no effect
LASV entry inh: blocks Lassa virus binding to or entry into cells. Lassa virus pseudotype entry inhibition, cell reporter. Potency, µM (top dose mostly 37.9 µM), for the others: top-dose activity change, negative = inhibition, hits mostly inhibitors. 1.2% of 300,000 active. AID 540256; calls by dose curve; tested in HEK293 cells; note: potency is the fitted concentration of half-maximal effect; % is set by controls: 0 for no effect and ±100 for the full control effect; nearly all actives have a fitted effect of over 50% in size
The depositor's hits bear a star; ? = inconclusive; nt = no result shown; [ ] = dose if it differs, or a comment. Hits are enriched below; roughly 13% of the tested compounds scored in any of these assays.

SMILES | FMDV antiviral | MARV entry inh | HCV inhibitor | CHX counter | Shiga toxin inh | LASV entry inh
CCOc1ccc(Nc2nc(-c3sc(N)nc3C)cs2)cc1 | 3% | ? | ? | 14* | 14 | -2%[46.1 µM]
COc1ccc(CCNC(=O)COC(=O)c2cncc(Br)c2)cc1OC | -3% | nt | -11% | nt | nt | nt
CN(C)/C=C/C(=O)c1ccc(F)cc1 | 1% | 4% | 2% | 21* | 99 | 7%
COCCNC(=O)c1ccc2ccccc2n1 | 7% | 28% | 7% | 27* | 33 | 1%
Cc1ccc(S(=O)(=O)NCC(=O)OCC(=O)c2ccc(S(=O)(=O)N3CCCCC3)cc2)cc1C | -10% | 3% | 0% | nt | nt | nt
Cc1ccc(OCCCCN2CCC(C)CC2)cc1 | -5% | ? | ? | 6 | 22 | ?
COc1ccc2nc(NC(=O)c3ccc(F)cc3)sc2c1 | 17% | ? | -25% | 27* | nt | -1%[46.1 µM]
C[C@H](C(=O)O)c1cccc(C(=O)c2ccccc2)c1 | -19% | nt | -5% | nt | nt | nt
CCOC(=O)c1ccccc1NC(=O)C1CCCO1 (stereo not given) | -4% | nt | -2% | -1 | 8 | nt
CCc1nc2ccc(C(=O)O)cc2nc1CC | ? | 2µM* | -2% | 91* | 91* | 15µM*
COc1ccc(C(=O)Nc2cccc(S(C)(=O)=O)c2)cc1OC | 11% | ? | 5% | 9 | 16 | 8%
CCCN(CCC)Cc1c(C(=O)N/N=C/C(C)=C\c2ccco2)nnn1-c1nonc1N | 13% | 4.5µM* | 8.9µM* | -2 | -6 | ?
COc1ccc(C(=O)N2CC3(CC(c4cccc(NC(=O)COc5ccc(Cl)cc5)c4)=NO3)C[C@@H]2C(N)=O)cc1 (stereo not given in full) | ? | nt | -13% | 8 | 26 | nt
O=c1c(/C=N\NS(=O)(=O)c2ccccc2)coc2ccc(Cl)cc12 | -14% | -6%[46.1 µM] | -8% | -1 | -8 | -7%[46.1 µM]
O=C(O)C1C(c2ccccc2)C(C(=O)OCc2ccco2)C1c1ccccc1 (stereo not given) | 26% | -29% | 14% | -1 | -3 | 0%
COc1cc(NC(=O)CSc2nnc3ccccn23)cc(OC)c1 | -8% | nt | 9% | nt | nt | nt
Cc1c(C(=O)NN)nn(-c2ccc(Cl)cc2)c(=O)c1C#N | 13µM* | ? | 14µM* | -16 | -18 | -23%
COc1ccc(/C=N/NC(=S)SC)cc1OC | 28% | nt | 18% | 18* | 22 | nt
CC(C)c1cc(C(=O)NC2CCCc3c2cnn3-c2ccccc2F)no1 (stereo not given) | -27% | nt | 11µM* | 18 | 13 | nt
C/C(=N\Nc1nc(-c2ccccc2)cs1)c1cccs1 | 0% | ? | 2.8µM* | 75* | 118* | ?
CCOC(=O)c1ccc(NC(=S)N(CCCN2CCN(C)CC2)Cc2cccs2)cc1 | 9% | ? | ? | -2 | -6 | nt
Cc1[nH]n(C(N)=S)c(=O)c1N=Nc1ccc([N+](=O)[O-])cc1Cl | -10% | ? | -4% | 14* | 15 | -18%[46.1 µM]
CC(=O)Nc1ccc(NC(=O)c2cc(-c3cc(C)c(C)cc3O)n[nH]2)cc1 | -6% | -2% | ? | 2 | 43 | 0%
Cc1ccc(S(=O)(=O)CCC(=O)NCCN2C(=O)S/C(=C\c3ccccc3)C2=O)cc1 | ? | -23% | ? | 16* | 36 | -3%
c1ccc2[nH]c(NCCCc3cnc[nH]3)nc2c1 | 15% | nt | nt | 13 | -9 | nt
SMILES | FMDV antiviral | MARV entry inh | HCV inhibitor | CHX counter | Shiga toxin inh | LASV entry inh
OC(CNc1nc2ccccc2s1)c1ccccc1 (stereo not given) | 16% | 15% | -17% | 22 | 49 | ?
COc1ccccc1CNC(=O)CN1C(=O)c2cccc(N)c2C1=O | 12% | 14%[46.1 µM] | 2% | 39* | 68* | ?
COc1ccc2cc(C(=O)OC(C)C)sc(=O)c2c1OC | 28% | 17% | ? | 14* | 30* | ?
C=CCn1cccc(C(=O)Nc2ccc(C)c(Cl)c2)c1=O | 36% | 11% | -19% | 13 | 23 | ?
Cc1ccc2cc3c(nc2c1)N(c1ccccc1)CC3 | 8% | -1% | ? | 13 | -5 | 11%
O=C(Nc1cccc(C(F)(F)F)c1)c1cc[n+]([O-])cc1 | -6% | -3%[46.1 µM] | -2% | -1 | -5 | 4%
COc1cccc(C(=O)Nc2ccc3nc4n(c(=O)c3c2)CCCC4)c1 | 16% | nt | -29% | 23* | 56* | nt
CCOC(=O)c1cc(-c2ccccc2)sc1NC(=O)C(C)Sc1nnnn1C (stereo not given) | 0% | ? | ? | -3 | -5 | -14%
Cc1cc(S(=O)(=O)N2CCN(c3ccccc3O)CC2)c(C)s1 | -18% | nt | -8% | -6 | -11 | nt
CCn1ncc(NC(=S)Nc2ccc3c(c2)OCO3)c1C(N)=O | 7% | -14% | 6% | 15* | 68* | 8%
COc1cc(C(=O)Nc2ccc(NC(=O)c3ccco3)nc2)cc(OC)c1OC | -19% | -1%[46.1 µM] | -24% | -3 | -12 | ?
O=C(NC1CC1)c1ccc(CN(c2ccccc2)S(=O)(=O)c2ccccc2)cc1 | -29% | ? | -25% | -3 | 4 | ?
O=C(NCCOc1ccccc1)c1ccccc1NC(=O)C1CCCO1 (stereo not given) | 43% | ? | -17% | 41* | 60 | nt
CC1=Nc2ccc(C)cc2N(Cc2ccccc2)C(=O)C1 | -19% | nt | 1% | -2 | 15 | nt
CC(C)(CO)Nc1nc(Nc2ccccc2)nc(Nc2ccccc2)n1 | -23% | -17% | 10µM* | -1 | -5 | 0%
COc1ccc2c(COC(=O)CC3Sc4ccccc4NC3=O)cc(=O)oc2c1 (stereo not given) | 35% | 0% | -4% | 20* | 56 | ?
CCOC(=O)c1c(C)[nH]c(C(=O)NCc2ccco2)c1C | nt | nt | nt | 43* | 53* | nt
COC(=O)C1CN(C(=O)C(C)Oc2cccc(C)c2C)c2ccccc2O1 (stereo not given) | -13% | nt | 7% | 4 | 9 | nt
COc1cc(/C=N/Nc2snc(SC)c2C#N)cc(OC)c1OC | ? | 1.6µM* | ? | -2 | -16 | 1.3µM*
CC(=O)Nc1ccc(NC(=O)C(C)OC(=O)C2(c3ccc(F)cc3)CCCC2)cc1 (stereo not given) | 25µM* | nt | ? | -7 | -3 | nt
Cn1cc(CN2CCN(c3ccccc3)CC2)c2ccccc21 | -11% | 15µM* | ? | -2 | -21 | -18%
Cc1c(C(=O)O)cccc1-c1ccc(/C=C2/NC(=O)N(c3ccccc3)C2=O)o1 | 30% | nt | 15% | 28* | 40 | nt
CCOC(=O)c1cnc2ccc(C(=O)OC)cc2c1NCc1ccco1 | nt | -2% | 9% | -4 | 20 | nt
CC(Cc1ccccc1)NC(=O)c1cc2ccccc2o1 (stereo not given) | 39% | ? | -3% | 59* | 141* | 1%[46.1 µM]
O=NN(Cc1cccnc1)C(=O)NC1CCCCC1 | -23% | nt | nt | nt | nt | nt
COc1ccc(/C=C(/NC(=O)c2ccccc2)C(=O)NCCN2CCOCC2)cc1OC | -22% | ? | 32% | -2 | -2 | -1%
C[C@@H]1O[C@@H](O[C@@H]2C=C3CC[C@@H]4C(CC[C@]5(C)[C@@H](c6ccc(=O)oc6)CC[C@]45O)[C@@]3(C)CC2)[C@H](O)[C@H](O)[C@H]1O (stereo not given in full) | ? | nt | 0.56µM* | nt | nt | nt
O=C(O)c1ccc(C(=O)Nc2cccc3cccnc23)cc1 | nt | nt | nt | 10 | 29 | nt

Assay outcomes: PubChem BioAssay, National Center for Advancing Translational Sciences (NCATS)
